# FLuc counter – firefly luciferase modulation, counter-screen for miR-21 project | purified FLuc, Km substrates, luminescence inhibition | AID 588342 | Potency, µM (top dose mostly 57.5 µM), inactives show at the top dose activity change, negative = inhibition, most hits filed as inhibitors | hit rate 6.9% among 360,000;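 further: plate controls were vehicle for no effect and reference inhibitor for full effect; nearly all actives have a fitted effect of over 55% in size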
# Target sequence (P08659 whole entry, looked up): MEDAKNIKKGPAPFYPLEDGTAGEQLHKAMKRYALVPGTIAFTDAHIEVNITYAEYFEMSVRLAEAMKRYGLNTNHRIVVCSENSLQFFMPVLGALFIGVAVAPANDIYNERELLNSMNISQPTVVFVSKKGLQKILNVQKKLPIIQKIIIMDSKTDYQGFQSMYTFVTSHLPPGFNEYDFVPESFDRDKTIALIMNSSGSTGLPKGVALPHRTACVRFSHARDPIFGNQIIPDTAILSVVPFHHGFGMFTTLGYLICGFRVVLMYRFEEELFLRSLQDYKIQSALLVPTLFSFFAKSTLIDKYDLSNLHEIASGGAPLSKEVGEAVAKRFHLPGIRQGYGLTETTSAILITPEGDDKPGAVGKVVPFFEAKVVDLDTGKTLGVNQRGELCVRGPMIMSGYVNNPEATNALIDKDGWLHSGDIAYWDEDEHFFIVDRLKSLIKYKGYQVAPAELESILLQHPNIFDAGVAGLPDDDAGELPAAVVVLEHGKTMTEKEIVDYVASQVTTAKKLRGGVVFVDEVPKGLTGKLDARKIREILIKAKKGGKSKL
#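 Purified P. pyralis luciferase (10nM final) with 10uM D-luciferin and 10uM ATP (Km levels) in 50mM Tris acetate pH 7.5, 10mM Mg acetate, 0.01% Tween-20, 0.05% BSA; qHTS 6-point titration, ~60 µM downward; luminescence read.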
# Rab9 promoter act – activators of Rab9 promoter; Huh7 Rab9 promoter-luciferase reporter, luminescence, 24 h; Potency, µM (titrated, usually from 9.22 µM), without a hit: at the highest dose activation, negative = inhibition, actives largely listed as activators; hit rate 2.8% among 320,000; further: % of control where 0% means no effect; nearly all actives have a fitted effect of over 60% in size
#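 Rab9 promoter-driven luciferase in stably transfected Huh7 cells; 1500 cells/well rested 2 h, exposed to compound in DMSO for 24 h at 37 °C, 5% CO2. Luminescence read 10 min after adding luciferase reagent at ambient temperature.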
# p53 reactivation – restores transcriptional activity of mutant p53; AID 504706; hit rate 0.063% among 320,000; Potency, µM (series often up to 92.2 µM), for the others: at the top dose activity change, positive = activation, actives largely listed as activators; H1299 p53-A138V BP100-luciferase reporter, luminescence, 24 h; further: % of control where 0% means no effect; nearly all actives have a fitted effect of over 45% in size
#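 H1299 (p53-null), stable ts p53-A138V + BP100-Luc; 1000 cells/well, Opti-MEM/10% FBS; cpd 4 pt, 1:5; 24 h, 37 deg C, 5% CO2; detection reagent 10 min RT; luminescence.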
# NPC1 promoter act – activators of NPC1 promoter; Huh7 NPC1 promoter luciferase reporter, 24 h; Potency, µM (series often up to 9.22 µM), inactives show at the highest dose activation, usual class: activators; hit rate 2.4% among 320,000; AID 485313; further: % of control where 0% means no effect; nearly all actives have a fitted effect of over 60% in size
#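 Stable NPC1-promoter luciferase Huh7 line; cpd (DMSO) 24 h, 37 °C, 5% CO2; Amplite luciferase reagent 10 min RT; luminescence readout. qHTS format.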
# SMN2 splice up – SMN2 splice variant enhancement; HEK293 SMN2-luciferase splicing reporter, luminescence, 30-36 h; Potency, µM (highest dose often 46.1 µM), for inactives: top-dose activity change, positive = activation, actives largely listed as activators; AID 1458; hit rate 2.8% among 210,000; further: % of control where 0% means no effect; nearly all actives have a fitted effect of over 55% in size
#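 HEK293 cells carry an SMN2 minigene-luciferase reporter in which exon 7 inclusion puts luciferase in frame. Cells were seeded at 2000 cells/well, attached for 10-12 hours, then exposed to compounds for 30-36 hours at 37C before ONE-Glo luminescence.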
# ELG1 genotox – induces genotoxicity in HEK293T cells with luciferase-tagged ELG1; HEK293T ELG1-luciferase reporter, luminescence, 16 h; Potency, µM (series often up to 46 µM), without a hit: at the top dose activity change, positive = activation, most hits filed as activators; hit rate 1.3% among 330,000; further: % of control where 0% means no effect; nearly all actives have a fitted effect of over 60% in size
#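 Genotoxicity was scored as increased ELG1-luciferase reporter signal, measured by ONE-Glo luminescence (30 min, room temperature). Compound or vehicle exposure of the HEK293T reporter cells lasted 16 hr at 37°C.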
# Starred values were filed as active, the others as inactive; ? = inconclusive; . = no result shown. Shown are actives, neighbours in structure and some others; about 7.3% of the full set was active somewhere. The call rests on the fitted dose curve; in most records, active means well fitted curve in the direction sought with a large enough effect; inconclusive means small, poorly fitted or top-dose-only effect, or another doubt; inactive means no such curve, though single readings can be large; an effect the other way counts as inactive or inconclusive. Potency means the concentration at half of the fitted maximal effect.
SMILES,FLuc counter,Rab9 promoter act,p53 reactivation,NPC1 promoter act,SMN2 splice up,ELG1 genotox
Cc1ccc(/C=c2/sc3n(c2=O)CCCN=3)o1,15µM*,2.8µM*,?,?,13µM*,?
COc1ccc(/C=N/Nc2nc(Nc3ccccc3)nc(N3CCCCC3)n2)c(OC)c1,6.7µM*,-3%,26%,-2%,-21%,-2%
O=C1c2ccccc2C(=O)N1OCc1cccc(Cl)c1,19µM*,4%,-5%,0%,-20%,3%
CC(C)(C)c1cc(NC(=O)c2ccc(OC3CCCC3)cc2)no1,?,19%,13%,23%,-18%,0%
Cc1c(C(=O)Nc2nc3ccccc3[nH]2)oc2c(Cl)cccc12,-16%,24%,?,13%,?,?
Oc1csc(Cc2nc(-c3ccc(Br)cc3)cs2)n1,?,3.5µM*,15%,3.2µM*,?,?
O=C(COC(=O)c1cccnc1Cl)c1ccc(Cl)s1,.,.,-2%,.,.,-1%
O=C(CCCN1C(=O)/C(=C\c2ccccc2)SC1=S)Nc1ccc(C(=O)O)cc1,17µM*,-4%,2%,-6%,.,-2%
Cc1ccc(OCc2cc(C(=O)N(CCO)Cc3cccs3)no2)cc1C,27µM*,3.5µM*,1%,4µM*,.,?
CCC(=O)Oc1ccc2c(c1)O/C(=C\c1ccco1)C2=O,3.4µM*,12%,8%,1%,.,9%
Cc1cc(C)c2nc(C)cc(N/N=C/c3ccc(O)cc3)c2c1,13µM*,-5%,.,-20%,.,?
O=c1c2c3c(sc2nc2n1CCCCC2)CCCCC3,13µM*,3.5µM*,.,3.5µM*,11µM*,?
Cc1ccnc(NC(=O)Nc2ccc3c(c2)OCO3)c1,1.9µM*,0.5µM*,?,0.63µM*,6.3µM*,?
Cc1cccn2cc(-c3cccc(NS(=O)(=O)c4ccc(Cl)c(Cl)c4)c3)nc12,9.5µM*,.,.,.,9%,.
O=C(NCCCN1CCOCC1)c1cc(-c2ccc(O)cc2)on1,-2%,-2%,7%,2%,-2%,1%
Cc1ccc(C)c(NC(=O)CN(C)S(=O)(=O)c2ccc3c(c2)CCC(=O)N3)c1,4%,.,.,.,-25%,.
COc1ccc(-c2noc(-c3cc(Cl)ccc3Cl)n2)cc1OC,5%,11%,11%,16%,-7%,3%
O=C(/C=C/c1cccc([N+](=O)[O-])c1)N1CCOCC1,0%,-5%,3%,5%,4%,2%
O=C(COc1ccc2ccccc2c1Br)Nc1cccnc1,4.8µM*,3%,-3%,?,.,18%
Brc1ccc(-c2nnc(-c3ccco3)o2)cc1,8.5µM*,4µM*,?,3.2µM*,.,?
c1ccc(-c2csc(-c3ccncc3)n2)cc1,15µM*,24%,7%,18%,23%,19%
CCOc1ccc(C=Nc2cccc3ncccc23)cc1,21µM*,2%,?,-1%,-2%,0%
CC1CC(C)CN(c2ncnc3c2cnn3Cc2ccc(Cl)cc2)C1 (stereo not drawn),0%,-9%,5%,2%,5%,0%
O=c1c2c3c(sc2nc2n1CCCS2)CCCC3,19µM*,?,28%,?,7%,26%
O=C(CNC(=O)c1ccc2ccccc2c1)OCC(=O)N1CCN(S(=O)(=O)c2ccc3ccccc3c2)CC1,4%,-2%,3%,-7%,1%,0%
Cc1ccc(Nc2c(-c3ccccn3)nc3ccc(Br)cn23)cc1,0%,.,.,.,5%,.
Cc1cc(C)cc(-n2c(SCC(=O)Nc3ccccc3F)nc3c(oc4ccccc43)c2=O)c1,-6%,.,.,.,-7%,.
NNC(=O)c1cc2ccccc2[nH]1,4%,4%,1%,-12%,20%,-5%
